An excerpt weighted towards active compounds, which were near 4.6% of everything screened.
TRHR PAM: TRH receptor (human) allosteric enhancement | hit rate 0.66% among 360,000 | P34981 | AID 493056 | enhancement, % at 2 µM | TRHR cells, fluo-8 calcium fluorescence, EC20 TRH enhancement; in the data active = enhancement above about 30%; note: 0% is about no effect
Target sequence (P34981 whole entry, looked up): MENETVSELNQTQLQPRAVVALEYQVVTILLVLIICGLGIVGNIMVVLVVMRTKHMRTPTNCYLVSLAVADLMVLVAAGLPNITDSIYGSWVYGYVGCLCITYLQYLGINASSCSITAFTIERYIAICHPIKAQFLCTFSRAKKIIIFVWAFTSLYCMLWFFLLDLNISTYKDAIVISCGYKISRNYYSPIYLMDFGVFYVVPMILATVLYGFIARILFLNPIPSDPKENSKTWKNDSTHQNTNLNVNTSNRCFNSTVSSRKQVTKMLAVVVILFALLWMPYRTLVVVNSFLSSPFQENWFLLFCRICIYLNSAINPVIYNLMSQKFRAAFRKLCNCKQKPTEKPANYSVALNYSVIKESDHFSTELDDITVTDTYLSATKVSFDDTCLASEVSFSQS
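TRHR-expressing cells loaded with fluo-8 calcium dye were read kinetically (ex 480/em 530) during compound addition, then stimulated with an EC20 of TRH (10 nM final). Enhancement of the Gq-mediated intracellular calcium response was scored.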
TRHR ag: activates the human TRH receptor. P34981. activation, % at 2 µM. hit rate 0.18% among 360,000. TRHR cells, calcium flux fluo-8, FDSS agonist mode; note: 0% is about no effect
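Agonist-mode FDSS calcium read (Ex 480/Em 530, 1 s cycles) in 1536-well TRHR cells with fluo-8 dye, after 10-cycle baseline and 23 nL compound addition; TRH at EC20 (10 nM final) added afterwards for the enhancer phase.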
D1 antagonist: antagonists of human D1 dopamine receptor | hit rate 3.2% among 360,000 | AID 504652 | HEK293 TREx D1 cells, calcium flux, dopamine EC80; hits give low values | activity change, negative = inhibition, % at 10 µM; in the data active = activity change below about -30%; note: % is set by controls: 0 for no effect and ±100 for the full control effect
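Compound effects on dopamine-evoked calcium signalling were measured in tetracycline-induced HEK293 Trex D1 cells. Dopamine at EC80 followed a 180 s compound pre-read, and fluorescence was tracked kinetically for 180 s more.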
D1 ag: human D1 receptor agonism. P21728. activation, % at 2 µM. hit rate 1% among 360,000. HEK293 T-REx D1 cells, calcium flux, agonist mode; note: 0% is about no effect
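Tetracycline-induced HEK293 TREx D1 cells, force-coupled to calcium signalling, were dye-loaded with a no-wash calcium kit. Compound was pin-added after a 10 s baseline. Fluorescence was read kinetically at 1 cycle/s for 180 s, with calcium rises flagged as agonism.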
D1 PAM: human D1 dopamine receptor positive modulation; P21728; HEK293 TREx D1 cells, calcium flux, dopamine EC20 potentiation; potentiation, % at 10 µM; hit rate 0.036% among 360,000; in the data active = potentiation above about 30%; note: 0% is about no effect
An asterisk follows results filed as active; . = no result given. Cut-off read from the data, not from the text of the source, unless noted: active = activation above about 30%; inactive = the rest.

SMILES	TRHR PAM	TRHR ag	D1 antagonist	D1 ag	D1 PAM
Cc1ccc(OC(=O)C(F)(F)F)c2c1NCCC2	-4	0	-22	0	34*
CCOC(=O)C1CCCN(c2cc(C)nc3c(-c4ccccc4OC)c(C)nn23)C1 (centres undefined)	8	-1	16	0	-5
CCCCn1c(SCC(=O)c2ccccc2)nc2c(sc3ccccc32)c1=O	-2	0	1	2	-2
Cc1ccc2c(c1)N(C(=O)N1CCC(C(=O)NCc3cccs3)CC1)CC(C)O2 (centres undefined)	-6	0	6	-1	-2
Cc1ccc(C(C)NC(=S)NCc2ccc(F)cc2)c(C)c1 (centres undefined)	-1	6	0	51*	-6
COc1ccc(SCC(=O)c2cc(C)c(OC(=S)N(C)C)c(C)c2)cc1	-4	0	-35*	4	-3
COc1ccc(-c2nc3cccc(C)n3c2NCc2ccco2)cc1OC	-2	0	-31*	0	-8
COc1cc(-c2nnc(SCC(=O)NC3CCCC3)n2C)cc(OC)c1O	-2	0	-41*	2	-4
COc1ccccc1C(=O)NC(CCSC)C(=O)NCCCSc1ccccc1 (centres undefined)	-8	0	-1	92*	0
COc1ccc(CCNC(=O)COC(=O)CSc2ccc([N+](=O)[O-])cc2)cc1OC	-7	3	-45*	6	-9
CCOC(=O)c1c(S(=O)(=O)N2CCC(C(=O)NCc3cccc(C)c3)CC2)c(C)n(C)c1C	-3	-1	0	2	-1
C/C(=N\NC(=O)c1ccco1)c1ccc(NC(=O)C(F)(F)F)cc1	39*	0	-18	5	-4
Cc1ccc2onc(CC(=O)Nc3ccc(C(C)C)cc3)c2c1	-6	0	-74*	0	-4
Cc1ccc(CC(=O)N/N=C/c2ccc3c(c2)OCO3)cc1	1	0	2	-1	10
CCOC(=O)c1ccc(NC(=O)Cn2cnc3sc(C(=O)OCC)c(C)c3c2=O)cc1	-2	0	-8	2	2
O=C(CSc1nc2ncccc2o1)Nc1cccc(C(F)(F)F)c1	1	0	-3	0	-6
Cc1cccc(CC(=O)NC2CC(=O)N(c3cccc(F)c3)C2)c1 (centres undefined)	1	0	.	-3	-1
COc1ccc(F)cc1S(=O)(=O)Nc1ccc2c(c1)CCCN2C(=O)c1cccs1	10	-1	22	4	0
Cc1ccc(S(=O)(=O)N2CCC3(CC2)OCCO3)cc1	4	1	-32*	20	-3
Cc1cc(C)nc(NS(=O)(=O)c2ccc(NC(=O)C3COc4ccccc4O3)cc2)n1 (centres undefined)	2	-1	-60*	5	-2
COc1ccc(CNC(=O)[C@@H](NC(=O)C2CCN(S(=O)(=O)c3ccc(C)cc3)CC2)C(C)C)cc1OC	-7	-1	-33*	0	4
CCN(CC)S(=O)(=O)c1cccc(C(=O)N/N=C2\CCCC(=O)C2)c1	-14	9	21	38*	-2
Clc1ccc(-c2nnc3n2CCCCS3)cc1	-1	0	-7	1	-3
Cc1nn(CC(=O)N2CCN(c3cccc(Cl)c3)CC2)c(=O)c2c1sc1ccccc12	-1	0	0	5	-1
COc1cc(NC(=O)c2ccc(-n3cnc4cccnc43)cc2)cc(OC)c1	-1	0	-3	0	1
SMILES	TRHR PAM	TRHR ag	D1 antagonist	D1 ag	D1 PAM
Fc1ccccc1CNCCCSc1nnnn1-c1ccccc1	6	0	-9	6	0
CCc1ccc2occ(CC(=O)Nc3nnc(C)s3)c2c1	-3	1	-10	5	0
O=C(COC(=O)c1ccc([N+](=O)[O-])cc1)NC1CCCC1	-5	-1	-45*	1	-5
O=C(CC1N=C2c3ccccc3N=C(SCc3ccccc3Cl)N2C1=O)NCc1cccs1 (centres undefined)	-3	0	23	1	3
CCOC(=O)c1sc2nc(CC(=O)OC)nc(N(C)CCc3ccccn3)c2c1C	1	0	-30*	0	-8
Cc1cc(OCCCSc2nc(-c3ccc(C(C)(C)C)cc3)nc3cc(=O)[nH]n23)ccc1Cl	4	0	6	0	4
CC1CCN(C(=O)CC(NC(=O)c2ccccc2Cl)c2ccccc2)CC1 (centres undefined)	-1	0	-20	0	19
COc1ccc(NC(=O)CSC2=Nc3ccccc3C3=NC(CCC(=O)NC4CCCCC4)C(=O)N23)cc1Cl (centres undefined)	0	-1	-20	1	-3
COc1cccc2cc(C(=O)CS(=O)(=O)c3ccc(Cl)cc3)c(=O)oc12	34*	1	34	3	2
CCC1=NN2C(=N)/C(=C/c3c(C)nn(-c4ccccc4)c3Cl)C(=O)N=C2S1	-3	-1	-5	0	-4
COc1ccc(N(C)C(=O)c2cc3c(s2)-c2ccccc2OC3)c(OC)c1	-3	-1	-40*	2	-9
Cc1oc2ccc(O)c(CN(C)Cc3ccccc3)c2c1C(=O)Nc1cccc(Cl)c1C	-1	0	-16	2	-2
Cc1cc(Cl)cc(C)c1OCCOCCNCc1ccccc1	-7	1	-5	31*	-6
COc1ccccc1NC(=O)CSc1ncc2c(n1)-c1cc(Cl)ccc1N(Cc1ccccc1)S2(=O)=O	-5	2	-33*	7	-7
CN(C)C(CNC(=O)c1cccc(S(=O)(=O)Nc2ccccc2Cl)c1)c1ccco1 (centres undefined)	7	0	-10	2	4
O=C(O)c1ccc(CN2C(=O)c3cccc4c([N+](=O)[O-])ccc(c34)C2=O)cc1	-12	12	2	34*	-2
COc1cc(C(=O)Nc2ccc(NC(=O)c3ccc(Br)cc3)cc2)cc(OC)c1OC	6	1	-5	1	1
O=C1Cc2ccccc2Sc2ccccc21	0	0	5	1	1

Compound activity as filed in PubChem.
